# Records with an inconclusive call do not appear. The source made the active and inactive calls. The calls were made as follows, unless noted: active = hit-call score of the fitted dose curve at least 0.9, where 1 is the maximum; inconclusive = response in the unintended direction; inactive = score below 0.9.
# How the values were obtained:
# [1] = TOX21_p53_BLA_p3_viability: Viability Assessment in the Tox21 HCT-116 p53 Agonism Beta-lactamase Assay, Phase 3 (AID 2283593);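 also: cells exposed to compound for 16 h before reading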
# Procedure, shortened: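 HCT-116 cells (4000/well) rested 5 h at 37C, then got DMSO compounds by pin tool (217-fold dilution) for 16 h at 37C, 5% CO2. After the bla read, CellTiter-Glo was added and luminescence read at 30 min, room temperature.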
# [2] = TOX21_p53_BLA_p5_viability: Viability Assessment in the Tox21 HCT-116 p53 Agonism Beta-lactamase Assay, Phase 5 (AID 2283600)
# Procedure, shortened: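 4000 cells/well; 5 h pre-incubation; DMSO compounds pin-transferred, 217-fold dilution; 16 h, 37C/5% CO2; CCF4-AM 2 h RT; CellTiter-Glo 30 min RT; luminescence.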
# [3] = target: Cellular tumor antigen p53 (Homo sapiens) (UniProt P04637); assay: TOX21_p53_BLA_p4_ratio: Tox21 HCT-116 p53 Agonism Beta-lactamase Assay, Ratio, Phase 4 (AID 2283601)
# Cellular tumor antigen p53 (Homo sapiens), sequence (P04637 whole entry, looked up): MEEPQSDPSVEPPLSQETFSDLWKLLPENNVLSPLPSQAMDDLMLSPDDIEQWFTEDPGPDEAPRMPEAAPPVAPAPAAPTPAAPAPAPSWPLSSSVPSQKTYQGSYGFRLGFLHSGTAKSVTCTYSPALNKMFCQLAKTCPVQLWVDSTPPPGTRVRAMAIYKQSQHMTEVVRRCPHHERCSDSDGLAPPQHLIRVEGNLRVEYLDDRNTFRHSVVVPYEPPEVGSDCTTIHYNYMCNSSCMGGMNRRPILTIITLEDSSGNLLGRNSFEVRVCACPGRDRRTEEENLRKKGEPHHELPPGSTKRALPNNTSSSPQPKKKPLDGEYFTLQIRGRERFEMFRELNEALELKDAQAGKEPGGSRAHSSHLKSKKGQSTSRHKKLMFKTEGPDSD
# Procedure, shortened: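 HCT116 cells carrying an inducible beta-lactamase reporter were plated at 4000 cells/well, rested 5 h, then exposed to compounds in DMSO (217-fold dilution) for 16 h at 37C. CCF4-AM substrate was loaded 2 h at room temperature; 460/530 nm emission ratio scored gain-of-signal versus DMSO.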
# [4] = CCTE_Harrill_HTTr_Viability_MCF7: CCTE's 6-hour Cell Viability Assessment for the High-Throughput Transcriptomics (HTTr) Platform, in MCF-7 cells cultured in DMEM + 10% fetal bovine serum, Harrill Lab (AID 2284010; active = hit-call score of the fitted dose curve at least 0.9, where 1 is the maximum; inactive = score below 0.9)
# Procedure, shortened: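 MCF-7 cells in DMEM + 10% FBS, 384-well, exposed 6 h to an eight-point dilution series. Membrane integrity scored by high-content imaging of propidium iodide exclusion; bidirectional fit versus DMSO.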
# [5] = CCTE_Harrill_HTTr_Apoptosis_MCF7: CCTE's 6-hour Apoptosis Assessment for the High-Throughput Transcriptomics (HTTr) Platform, in MCF-7 cells cultured in DMEM + 10% fetal bovine serum, Harrill Lab (AID 2284011; active = hit-call score of the fitted dose curve at least 0.9, where 1 is the maximum; inactive = score below 0.9)
# Procedure, shortened: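 MCF-7 (DMEM + 10% FBS), 384-well; 8-pt dilution series, 6 h chemical exposure; caspase-3/7 activation via CellEvent Caspase 3/7 Green, HCI; bidirectional fit vs DMSO.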
# [6] = CCTE_Harrill_HTTr_CellCount_MCF7: CCTE's Cell Proliferation Assessment for the High-Throughput Transcriptomics (HTTr) Platform, Harrill Lab (AID 2284012);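 also: cells exposed to compound for six hours; intended direction is loss of nuclei count meaning fewer cells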
# Procedure, shortened: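 MCF7 cells exposed 6 hours to an eight-point dilution series; Hoechst-stained nuclei counted by high-content imaging. Bidirectional curve fitting against DMSO baseline.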
# [7] = target: Cellular tumor antigen p53 (Homo sapiens) (UniProt P04637); assay: TOX21_p53_BLA_p3_ratio: Tox21 HCT-116 p53 Agonism Beta-lactamase Assay, Ratio, Phase 3 (AID 2283596)
# Procedure, shortened: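 HCT116 p53-bla cells (4000/well) given compound in DMSO (217-fold dilution) after 5 h, incubated 16 h at 37C. CCF4-AM substrate 2 h at room temperature; 460/530 nm emission ratio, gain fitted against DMSO.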
# [8] = TOX21_p53_BLA_p4_viability: Viability Assessment in the Tox21 HCT-116 p53 Agonism Beta-lactamase Assay, Phase 4 (AID 2283597);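 also: hits lower the luminescence signal meaning cytotoxicity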
# Procedure, shortened: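 Cells plated, 5 h pre-incubation; DMSO compounds pinned (217-fold dilution); 16 h, 37C/5% CO2; CCF4-AM 2 h RT; CellTiter-Glo 30 min RT; luminescence read.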
# [9] = target: Cellular tumor antigen p53 (Homo sapiens) (UniProt P04637); assay: TOX21_p53_BLA_p5_ratio: Tox21 HCT-116 p53 Agonism Beta-lactamase Assay, Ratio, Phase 5 (AID 2283599)
# Procedure, shortened: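 HCT-116 cells carrying a p53-inducible beta-lactamase reporter were seeded at 4000 cells/well and dosed after 5 h with compound in DMSO (217-fold dilution). After 16 h at 37C, CCF4-AM substrate was added for 2 h, and the 460/530 nm emission ratio was scored as gain-of-signal versus DMSO.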
compound,measurement,setting,value
Cn1c(N)nc2nc[nH]c2c1=O,outcome,[1],inactive
same,outcome,[2],inactive
same,outcome,[3],inactive
CCCCC(CC)COC(=O)CC#N (stereo not drawn),outcome,[1],inactive
same,outcome,[2],inactive
same,outcome,[3],inactive
same,outcome,[4],inactive
same,outcome,[5],inactive
same,outcome,[6],inactive
CN(C)CCCOc1nn(Cc2ccccc2)c2ccccc12,outcome,[7],inactive
same,outcome,[8],inactive
CC(CCc1ccc(O)cc1)NCC(O)c1ccc(O)cc1 (stereo not drawn),outcome,[7],inactive
ONc1ccccc1,outcome,[1],inactive
same,outcome,[3],inactive
CC(C)(C)C(=O)OCOP(=O)(COCCn1cnc2c(N)ncnc21)OCOC(=O)C(C)(C)C,outcome,[7],inactive
same,outcome,[8],inactive
CCOC(=O)Nc1ccc2c(c1)N(C(=O)CN(C)C)c1ccccc1CC2,outcome,[1],inactive
same,outcome,[2],inactive
CCN(CC)CCOc1ccccc1C(=O)CCc1ccccc1,outcome,[7],inactive
same,outcome,[8],inactive
Nc1ncnc2c1ncn2CCOCP(=O)(O)O,outcome,[1],inactive
same,outcome,[3],inactive
Cc1ccc(N)cc1[N+](=O)[O-],outcome,[7],inactive
CN1[C@@H]2CC[C@H]1CC(OC(=O)c1c[nH]c3ccccc13)C2 (stereo partly drawn),outcome,[7],inactive
CN(C)CCCSc1ccccc1NC(=O)/C=C/c1ccccc1,outcome,[7],inactive
same,outcome,[8],inactive
COC(=O)C(C)O (stereo not drawn),outcome,[7],inactive
same,outcome,[8],inactive
same,outcome,[9],inactive
CCCCOCCOC(=O)CCCCCCCCC(=O)OCCOCCCC,outcome,[1],inactive
same,outcome,[2],inactive
same,outcome,[3],inactive
CN(C)CCN1C(=O)c2ccccc2N(C)c2ccccc21,outcome,[7],inactive
